Test results: the supplement of paper PMC3334620
Whole data set: some 33,000 sequences, median “E-score (-0.5 to 0.5)” near -0.054, cut for the highest 2% near 0.35. This is one part of a sample in which the highest values are shown more often than they occur.

Target: T1, Stb5 (UniProt P38699)
T1 sequence: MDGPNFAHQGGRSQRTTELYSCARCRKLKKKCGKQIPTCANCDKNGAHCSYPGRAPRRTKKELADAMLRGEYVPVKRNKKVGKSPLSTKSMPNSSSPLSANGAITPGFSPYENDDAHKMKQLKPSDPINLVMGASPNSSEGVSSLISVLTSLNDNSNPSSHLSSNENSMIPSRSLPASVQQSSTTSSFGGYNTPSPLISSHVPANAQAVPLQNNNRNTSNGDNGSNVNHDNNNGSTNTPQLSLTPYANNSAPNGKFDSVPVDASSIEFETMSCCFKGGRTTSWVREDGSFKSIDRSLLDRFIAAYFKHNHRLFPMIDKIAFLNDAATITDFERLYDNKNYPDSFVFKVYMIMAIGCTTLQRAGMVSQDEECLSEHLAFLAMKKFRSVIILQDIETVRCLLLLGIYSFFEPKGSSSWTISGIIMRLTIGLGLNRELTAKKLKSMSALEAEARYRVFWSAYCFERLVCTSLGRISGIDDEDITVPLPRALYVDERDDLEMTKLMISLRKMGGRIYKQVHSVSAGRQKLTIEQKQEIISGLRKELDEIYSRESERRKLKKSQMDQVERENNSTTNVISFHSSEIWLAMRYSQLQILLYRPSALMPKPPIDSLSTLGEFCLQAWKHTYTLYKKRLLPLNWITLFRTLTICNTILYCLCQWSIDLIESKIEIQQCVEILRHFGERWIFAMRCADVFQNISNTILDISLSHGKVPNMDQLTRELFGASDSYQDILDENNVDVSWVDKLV
Assay: PBM E-score (8-mer binding enrichment) (E-score (-0.5 to 0.5)); higher = stronger / more preferred TF binding
Details: protein concentration: 200 nM; construct: GST-full length
Method in brief: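 Using PURExpress in vitro transcription/translation, GST-tagged yeast transcription factors were made in full-length or DNA-binding-domain form. These were applied at about 100-200 nM to double-stranded universal all-10-mer Agilent arrays, and bound protein was detected with fluorescent anti-GST. Scans were normalised with masliner before the Universal PBM Analysis Suite assigned E-scores to ungapped eight-base words pooled with their reverse complements.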

| Sequence | PBM E-score |
| --- | --- |
| GTTCATCA | -0.136 |
| AATCACCA | -0.0307 |
| AACCCCGT | 0.448 |
| ACACCCGG | 0.234 |
| CCGACCGA | 0.314 |
| CTGGGAGA | -0.253 |
| CGGCCTCA | 0.363 |
| ATCACCAG | -0.0626 |
| ACATTAGA | -0.214 |
| TACCGCAA | 0.225 |
| AATCCCGT | 0.419 |
| GATACTCC | 0.146 |
| ATCGGTGG | 0.276 |
| CCGCCCCC | 0.335 |
| AAACCGCC | 0.302 |
| TGTAACAA | -0.111 |
| AAAGGCCT | -0.115 |
| AAATCCCA | -0.156 |
| ACCGTCGC | 0.332 |
| CCATTTAA | -0.073 |
| ATGTCCGG | 0.415 |
| GTCTCCGA | 0.23 |
| ACGGTGCG | 0.281 |
| CACCGCAG | 0.344 |
| AAGTCCGT | 0.454 |

| Sequence | PBM E-score |
| --- | --- |
| AACGGATC | 0.16 |
| CTAACGCC | 0.316 |
| ACGGCAAA | 0.235 |
| GACCATCA | 0.0409 |
| CAGCCATA | -0.263 |
| ATCCGCTA | 0.155 |
| ATACATTC | -0.228 |
| CGGTTCTA | 0.36 |
| CACTCTCA | -0.237 |
| AATGACCG | 0.365 |
| ACCAGCCC | 0.211 |
| CATGCGGA | 0.167 |
| CACTACTA | -0.117 |
| CCCATTGC | 0.0345 |
| CAATCCCG | 0.281 |
| CTCAAATC | -0.136 |
| GAGCCTCC | -0.123 |
| CCGACGGC | 0.372 |
| GGTGATAA | 0.415 |
| ATCGGACG | 0.305 |
| CGGATGTA | 0.381 |
| AGACGCCA | -0.181 |
| AAGACCGA | 0.414 |
| ATCCCCGC | 0.453 |
| ACCCCGGA | 0.308 |

| Sequence | PBM E-score |
| --- | --- |
| GCCCTTAC | -0.0337 |
| CGCTGCCC | -0.0156 |
| GAGCTCGA | -0.257 |
| AAACTTGT | -0.145 |
| GAACGTTC | -0.114 |
| GGTCGGTA | 0.319 |
| GGACGGAC | 0.359 |
| AGGTGTTC | -0.101 |
| ATGCGGGC | 0.087 |
| CACCGTTC | 0.368 |
| GGTGGACA | 0.00374 |
| CTCCGAGA | 0.187 |
| AGTCGGTG | 0.385 |
| CATCCATG | -0.205 |
| CTAAAGGA | 0.0339 |
| CAGTCCGC | 0.252 |
| CCACCTAA | -0.0966 |
| AATAAGCA | -0.0559 |
| CTCCGTTA | 0.299 |
| ACACCCGT | 0.162 |
| CGGTCTAA | 0.23 |
| CTCCAGCC | -0.15 |
| CCGATACA | 0.28 |
| ACGGCGAC | 0.264 |
| CGGACCTA | 0.466 |

| Sequence | PBM E-score |
| --- | --- |
| CGGGGGCA | 0.275 |
| AACGCCAC | -0.0588 |
| AACCGGTG | 0.306 |
| TAGAAAAA | -0.116 |
| ATACTATG | -0.0158 |
| GGTTGGAC | -0.0385 |
| CGGTATTA | 0.472 |
| AACGTTGT | -0.107 |
| GGCGGTCA | 0.342 |
| AAACCCCG | 0.476 |
| AACGCCGA | 0.456 |
| TGGCTTAA | -0.044 |
| AACCGGGC | 0.239 |
| ACGCCGCT | 0.383 |
| CGCCGGAA | 0.168 |
| AGGCGGAC | 0.356 |
| CCATGGCA | -0.0516 |
| CGTGTCCC | -0.0774 |
| GGCTCGAC | -0.113 |
| GTCGGAAA | 0.274 |
| TCAGCAGA | -0.329 |
| TCTTTACA | -0.117 |
| CCCGACCG | 0.355 |
| GGTCCGGA | 0.391 |
| ACTCCGTG | 0.352 |

| Sequence | PBM E-score |
| --- | --- |
| ACCGGCGG | 0.403 |
| CGGGTATA | 0.403 |
| AAATACCG | 0.432 |
| ATGCCGCA | 0.25 |
| CGGCCCGC | 0.188 |
| ACTATTCA | -0.084 |
| CCGACGGA | 0.394 |
| CCCGGGGC | 0.258 |
| GCGGTGAC | 0.358 |
| GCTCCGGA | 0.368 |
| CCGCCGAG | 0.28 |
| AATACCAT | -0.0252 |
| AGGTGGTA | 0.165 |
| CCCATATA | 0.0651 |
| CAACACCA | -0.1 |
| ATCTCCAC | 0.0569 |
| AGAATGAT | -0.254 |
| AGAGGTAC | -0.205 |
| AACCGTAG | -0.118 |
| CGCGGTTA | 0.37 |
| CGGACCAA | 0.376 |
| CGACCTAA | 0.017 |
| CACCGCGA | 0.37 |
| CACACTAG | -0.189 |
| AACACTAA | -0.111 |

| Sequence | PBM E-score |
| --- | --- |
| GTTATCGA | -0.0558 |
| AATGACCA | -0.133 |
| AATCAATT | -0.151 |
| ATTACCGC | 0.419 |
| GGACCGCA | 0.188 |
| CACTCCGG | 0.219 |
| AGGCCGAC | 0.406 |
| AGGTACTA | 0.16 |
| ACCGCCCC | 0.367 |
| CGACTTAC | 0.0696 |
| CTTCTGTA | -0.09 |
| CCCGACGG | 0.437 |
| ACCTTACA | -0.0752 |
| CCTGATCA | -0.0914 |
| CTCCATAC | -0.0338 |
| TGCCTTAA | -0.192 |
| CAAGAGAC | -0.146 |
| CTGTCCGC | 0.129 |
| GCCGTTCC | 0.202 |
| ACTTGCAT | 0.0144 |
| CTGCCGTC | 0.121 |
| TATGTGAA | -0.344 |
| CGGTCATC | 0.135 |
| CGGCCGGC | 0.284 |
| CTTAAACC | -0.0424 |

| Sequence | PBM E-score |
| --- | --- |
| GGTCGGAA | 0.251 |
| AGTCCGTA | 0.284 |
| CCAATTCA | -0.261 |
| CGTTGTAA | -0.00989 |
| CCCGCCCC | 0.361 |
| CCGGCACC | 0.278 |
| GGCATTCA | 0.0519 |
| GCCATTAA | -0.0877 |
| ACCGGTGA | 0.319 |
| AAGTCCTG | 0.0166 |
| ACTACAGT | -0.24 |
| ATGTCCTG | -0.0717 |
| CGGAAATA | 0.399 |
| GACCGTCC | 0.21 |
| CGGTCCCA | 0.358 |
| CGAAAGAA | 0.0281 |
| ATACTCCA | -0.199 |
| AAAACACC | 0.353 |
| ATCCGCCA | 0.18 |
| ACGAGCGT | -0.163 |
| CTCCCTAC | -0.0607 |
| ATGATCGG | 0.297 |
| AGGGGATA | 0.0586 |
| CAACTCCG | 0.342 |
| ACCCTGAC | -0.0664 |

| Sequence | PBM E-score |
| --- | --- |
| TACAACCA | -0.0508 |
| ACACCGGG | 0.417 |
| CCGTCGTC | 0.161 |
| AGACCAGC | -0.285 |
| CCGATAGA | 0.249 |
| AAGACCGT | 0.382 |
| AATACCCT | -0.00882 |
| ACTGTGCT | -0.241 |
| CTCGTTTC | -0.214 |
| AGCGACTG | -0.328 |
| AACCCCCT | -0.247 |
| CCCGACTA | 0.312 |
| CGGGCCGC | 0.195 |
| AAACGGAT | 0.197 |
| AAAGGTTG | -0.192 |
| ATCGGAGA | 0.33 |
| CGCGCATA | 0.112 |
| CGCACGAA | -0.0424 |
| CCAAGCAA | -0.148 |
| ACCACCCT | -0.168 |
| AAATCCGG | 0.376 |
| ACCCCCCC | -0.295 |
| CTTCGGGA | 0.131 |
| AAGTACCG | 0.441 |
| AAGTCCCG | 0.385 |

| Sequence | PBM E-score |
| --- | --- |
| CCTCTAAA | -0.196 |
| GCCCCGCA | 0.262 |
| GCGCGAAA | 0.0664 |
| GAATCCTC | -0.239 |
| TGCCCCAA | -0.123 |
| ATCACCGA | 0.433 |
| CGGGGGTA | 0.451 |
| CCCCGCTA | 0.399 |
| GCACGTGA | -0.337 |
| GATCGGAA | 0.133 |
| CCTTCCCG | -0.125 |
| AGAAAGAC | -0.0525 |
| CGGGTTTC | 0.273 |
| CCCCTCAC | -0.231 |
| AATCGGAG | 0.263 |
| CTTCAGTC | -0.0437 |
| GACCGATC | 0.323 |
| CGCTGGGC | 0.106 |
| CCAATTTA | 0.119 |
